Most compounds without a hit are left out; they make up all but 19% or so of the library.
DT40 TDP1 CPT: qHTS for Inhibitors of human tyrosyl-DNA phosphodiesterase 1 (TDP1): qHTS in cells in presence of CPT; chicken DT40 Tdp1-/-;hTDP1 cells + 20 nM CPT, ATP luminescence, 48 h; 420,000 tested, 12% active; Potency, µM (titrated, usually from 46.2 µM), for the others: at the top dose activity change, negative = growth inhibition, most hits filed as inhibitors; note: potency is the fitted concentration of half-maximal effect; nearly all actives have a fitted effect of over 55% in size
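Chicken DT40 Tdp1-/- cells stably complemented with human TDP1 were seeded at 400 cells/well in medium containing 20 nM camptothecin, exposed to pin-transferred compounds, and grown at 37 °C for at least 48 hr. Viability was read as ATP luminescence.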
IL-1B inflam inh: qHTS for Inhibitors of Inflammasome Signaling: IL-1-beta AlphaLISA Primary Screen; THP-1 LPS/ATP IL-1B secretion, AlphaLISA, 16 h; hits give low values; activity change, % at 57.5 µM; 360,000 tested, 4.7% active; AID 743279, 2014; in the data active = activity change below about -50%; inconclusive = mostly about -30% to -49%
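THP-1 cells pretreated 1 hr with compounds (up to 57.5 uM final), then stimulated with LPS (250 ng/mL final) plus ATP (1.25 mM final); secreted IL-1B measured by AlphaLISA after 16 hr, decreased signal indicating inhibition.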
DT40 TDP1 no CPT: qHTS for Inhibitors of human tyrosyl-DNA phosphodiesterase 1 (TDP1): qHTS in cells in absence of CPT; DT40 Tdp1-/- hTDP1 cells, no CPT, ATP luminescence, 48 h; AID 686978, 2013; 420,000 tested, 15% active; Potency, µM (titrated, usually from 46.2 µM), for the others: at the highest dose activity change, negative = growth inhibition, hits mostly inhibitors; note: potency is the fitted concentration of half-maximal effect; nearly all actives have a fitted effect of over 55% in size
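Readout: luminescence from CellTiter-Glo after 30 min in the dark at RT. Cells: DT40 Tdp1-/- with stable hTDP1, 400/well. Exposure: compounds alone, ≥48 hr, 37 °C.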
HT1080 IDH1KD tx: qHTS for induction of synthetic lethality in tumor cells producing 2HG: qHTS for the HT-1080-IDH1KD cell line | HT-1080 IDH1 knockdown viability, ATP luminescence, 48 h | Potency, µM (highest dose often 46.1 µM), inactives show at the top dose activity, negative = toxicity, hits mostly cytotoxic | 360,000 tested, 2% active | AID 686971, 2013;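 note: potency is the fitted concentration of half-maximal effect; 0% = DMSO wells and -100% = cell-free medium wells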
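% activity derives from luminescence (CellTiter-Glo), normalised to DMSO and no-cell wells. HT-1080-IDH1KD cells, 750/well, had 48 h compound exposure at 37 °C.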
HT1080NT lethal: qHTS for induction of synthetic lethality in tumor cells producing 2HG: qHTS for the HT-1080-NT fibrosarcoma cell line; HT-1080-NT fibrosarcoma viability, CellTiter-Glo ATP luminescence, 48 h; Potency, µM (highest dose often 46.1 µM), for the others: at the highest dose activity, negative = less viability, actives largely listed as cytotoxic; 360,000 tested, 1.6% active; AID 686970, 2013;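 note: NT is the 2HG producing partner of a matched IDH1 knockdown line; potency is the fitted concentration of half-maximal effect; 0% = DMSO-treated cells and -100% = media-only wells without cells; nearly all actives have a fitted effect of over 55% in size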
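Toxicity toward the 2HG-producing NT line was scored as %Activity, normalised to DMSO and no-cell wells, from CellTiter-Glo luminescence after 48 hours' treatment.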
Starred values were filed as active, the others as inactive; [ ] = dose if it differs, or a comment. Unless noted, calls come from the whole dose curve; as a rule, active = well fitted curve in the direction sought with a large enough effect; inconclusive = small, poorly fitted or top-dose-only effect, or another doubt; inactive = no such curve, though single readings can be large; an effect the other way counts as inactive or inconclusive. Unless noted, % is set by controls: 0 for no effect and ±100 for the full control effect.

Screening CN1CCN=C(c2ccccc2)c2cc(Cl)ccc21 returned DT40 TDP1 CPT -88% and DT40 TDP1 no CPT -86%.
For Cc1cccc(NC(=O)c2ccc(F)c(S(=O)(=O)N3CCN(c4ccc(F)cc4)CC3)c2)c1 the results were DT40 TDP1 CPT inconclusive and DT40 TDP1 no CPT 16µM*.
CCOP(=O)(OCC)C(NC(C)=O)C(Cl)(Cl)Cl (centres undefined) was read as DT40 TDP1 CPT -13%, IL-1B inflam inh 38, DT40 TDP1 no CPT -2%, HT1080 IDH1KD tx 6% and HT1080NT lethal 3%.
For CC(CO)NC(=O)C1C=C2c3cccc4[nH]cc(c34)C[C@H]2N(C)C1 (some centres undefined) the results were DT40 TDP1 CPT 8% and DT40 TDP1 no CPT -3%.
Clc1ccc(NC2=NCCCS2)cc1Cl was read as DT40 TDP1 CPT -26%, IL-1B inflam inh -20, DT40 TDP1 no CPT inconclusive, HT1080 IDH1KD tx 5% and HT1080NT lethal -16%.
`CCC(C)NC(=O)c1c(N)n(CC2CCCO2)c2nc3ccccc3nc12` (centres undefined) gave DT40 TDP1 CPT -14%, IL-1B inflam inh -57*, DT40 TDP1 no CPT -29%, HT1080 IDH1KD tx -18% and HT1080NT lethal -28%.
For Cc1c(C(c2ccc(O)cc2)c2c(O)c3ccccc3oc2=O)c(=O)n(-c2ccccc2)n1C (centres undefined) the results were DT40 TDP1 CPT inconclusive, IL-1B inflam inh 19, DT40 TDP1 no CPT 9%, HT1080 IDH1KD tx -4% and HT1080NT lethal 0%.
O=C1CN=C(c2ccc(Br)cc2)c2c(sc3c2CCCC3)N1CCN1CCCCC1 was read as DT40 TDP1 CPT 10µM*, IL-1B inflam inh inconclusive, DT40 TDP1 no CPT 5.8µM*, HT1080 IDH1KD tx -3% and HT1080NT lethal inconclusive.
For CC(O)(c1ccncc1)c1nc(-c2cccc(C(F)(F)F)c2)cs1 (centres undefined) the results were DT40 TDP1 CPT 23µM*, IL-1B inflam inh 2, DT40 TDP1 no CPT 21µM*, HT1080 IDH1KD tx -15% and HT1080NT lethal 2%.
c1ccc2c(N3CCNCC3)cccc2c1 was read as DT40 TDP1 CPT 18µM*, IL-1B inflam inh inconclusive, DT40 TDP1 no CPT inconclusive, HT1080 IDH1KD tx inconclusive and HT1080NT lethal -29%.
Screening CC12CCC3C(CC=C4CC(O)CCC43C)C1C/C(=C\c1cccc(F)c1)C2=O (centres undefined) returned DT40 TDP1 CPT inconclusive, IL-1B inflam inh 4, DT40 TDP1 no CPT 15µM*, HT1080 IDH1KD tx inconclusive and HT1080NT lethal inconclusive.
For c1ccc2sc(C3CCNCC3)nc2c1 the results were DT40 TDP1 CPT 7%, IL-1B inflam inh 22, DT40 TDP1 no CPT -26%, HT1080 IDH1KD tx -2% and HT1080NT lethal 1%.
`CC(C)CCCn1c(O)c(/C=C2/C=CC=N2)c(=O)[nH]c1=O` gave DT40 TDP1 CPT 5.8µM*, IL-1B inflam inh -18, DT40 TDP1 no CPT 5.2µM*, HT1080 IDH1KD tx 16µM* and HT1080NT lethal 18µM*.
O=C1NC[C@H](CCCCN2C[C@@H](Cc3ccccc3)N(CC3CCCCC3)C(=O)C2=O)N(CCC2CCCCC2)C1=O was read as DT40 TDP1 CPT 18µM*, IL-1B inflam inh -1, DT40 TDP1 no CPT 13µM*, HT1080 IDH1KD tx -25% and HT1080NT lethal -20%.
Screening COCCOCCO returned DT40 TDP1 CPT -3%[92.5 µM] and DT40 TDP1 no CPT -12%[92.5 µM].
For COC(=O)C1=C(c2c(C)noc2C)C[C@@H]2CC[C@H]1N2C(=O)NCCCOC(C)C the results were DT40 TDP1 CPT 3%, IL-1B inflam inh 26, DT40 TDP1 no CPT 5%, HT1080 IDH1KD tx 8% and HT1080NT lethal 14%.
